Here are results for 4 molecules from PubChem BioAssay (NCATS).

Unmarked numbers belong to inactive results. Results filed as inconclusive are left out. The source made the active and inactive calls. Unless noted, the call rests on the fitted dose curve; in most records, active means well fitted curve in the direction sought with a large enough effect; inconclusive means small, poorly fitted or top-dose-only effect, or another doubt; inactive means no such curve, though single readings can be large; an effect the other way counts as inactive or inconclusive.

The target of assay [1] is Glucocorticoid receptor (Homo sapiens) (UniProt P04150). The assay is described as follows: GR-GFP Redistribution (AID 450;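 active means compounds whose dose series gives a full or clear partial fitted curve of increased nuclear translocation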; further: potency means the concentration at half of the fitted maximal effect).
Sequence of Glucocorticoid receptor (Homo sapiens) (P04150 whole entry, looked up): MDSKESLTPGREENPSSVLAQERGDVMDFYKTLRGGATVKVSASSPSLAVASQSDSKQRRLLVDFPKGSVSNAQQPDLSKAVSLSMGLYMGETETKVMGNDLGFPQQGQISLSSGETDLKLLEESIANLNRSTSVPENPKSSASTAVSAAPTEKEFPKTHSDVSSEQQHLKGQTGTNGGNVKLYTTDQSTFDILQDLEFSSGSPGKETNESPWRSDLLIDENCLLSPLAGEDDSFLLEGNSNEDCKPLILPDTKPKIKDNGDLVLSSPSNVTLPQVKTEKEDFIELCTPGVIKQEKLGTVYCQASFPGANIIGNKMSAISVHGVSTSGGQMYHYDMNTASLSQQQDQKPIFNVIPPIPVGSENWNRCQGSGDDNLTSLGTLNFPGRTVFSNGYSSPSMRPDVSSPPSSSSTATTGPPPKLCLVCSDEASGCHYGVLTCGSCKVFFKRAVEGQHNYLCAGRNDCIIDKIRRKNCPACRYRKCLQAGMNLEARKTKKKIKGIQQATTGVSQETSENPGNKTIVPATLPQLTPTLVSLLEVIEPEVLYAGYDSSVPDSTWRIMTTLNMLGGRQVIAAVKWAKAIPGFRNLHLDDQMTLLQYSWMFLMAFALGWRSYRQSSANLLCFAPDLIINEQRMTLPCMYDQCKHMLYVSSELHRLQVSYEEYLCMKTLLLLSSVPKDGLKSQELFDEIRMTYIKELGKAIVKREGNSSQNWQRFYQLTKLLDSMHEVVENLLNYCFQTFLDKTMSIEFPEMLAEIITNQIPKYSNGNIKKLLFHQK
For assay [2] the target is unchanged. The assay is described as follows: GR-EFC Redistribution (AID 451; calls by dose curve; further: potency means the concentration at half of the fitted maximal effect). The settings on record: CHO-K1 GR-EFC translocation, beta-gal luminescence, 2 h. The method, boiled down:
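CHO-K1 cells expressing nuclear EA and GR-ED fragments of b-gal; compounds titrated up to 46 uM final, 2 h at 37 C. GR nuclear translocation read as complemented b-gal luminescence after 1 h RT detection.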

Assay [3] concerns the target Mitogen-activated protein kinase 10 (Mus musculus) (UniProt Q61831). Briefly: JNK3 AlphaScreen Assay (AID 530; active means well fitted curve in either direction with a large enough effect, not every such curve was filed as active;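 further: kinase came from lysate of stimulated human HepG2 cells; signal reports phosphorylation of biotinylated GST-cJun 1-79 at Ser73 with 10 µM ATP; series mostly up to about 57 µM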). The method, boiled down: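 Pre-activated (IL-1β/TNFα) JNK3 in HepG2 lysates phosphorylates biotin-GST-cJun(1-79), 10 uM ATP; anti-phospho-cJun(Ser73) AlphaScreen read at room temperature, pH 7.6 Tris buffer. Compounds pre-incubated 15 min as titrations.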
Assay [4] has as its target 3',5'-cyclic-AMP phosphodiesterase 4B (Homo sapiens) (UniProt Q07343). Briefly: qHTS Assay for Inhibitors of PDE-IV (AID 607; active means well fitted activation curve with a large enough effect in the main read-out, with a control signal flat, not every such curve was filed as active). The method, boiled down: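 HEK293 ACTOne cells with CNG channel (1000/well), endogenous PDE4; membrane potential dye, compounds up to 22.9 uM final. Fluorescence Ex 535/Em 590; RO 20-1724 (100 uM final) as reference.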
For assay [5], the target named is Cytochrome P450 2C9 (Homo sapiens) (UniProt P11712). The assay is described as follows: qHTS Assay for Inhibitors and Substrates of Cytochrome P450 2C9 (AID 883). Further: potency means the concentration at half of the fitted maximal effect; nearly all actives have a fitted effect of over 60% in size. An outline of the steps:
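10nM CYP2C9 + 100uM Luciferin-H (=KM), 25mM KPO4; cpd 10 min 37C; NADPH regen, 60 min 37C; stop/detect with P450 Glo-Buffer 20 min; luminescence. Norm. to 57uM sulphaphenazole as full inhibition.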
(In qHTS, concentration-response curves come from the screen itself.)

The target of assay [6] is Cytochrome P450 3A4 (Homo sapiens) (UniProt P08684). The assay is described as follows: qHTS Assay for Inhibitors and Substrates of Cytochrome P450 3A4 (AID 884). Further: potency means the concentration at half of the fitted maximal effect; nearly all actives have a fitted effect of over 50% in size. An outline of the steps: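 20 nM human CYP3A4 with 25 uM Luciferin-PPXE (at KM) in 200 mM KPO4, preincubated 10 min with compound; NADPH regeneration started a 60 min RT reaction. Luciferin detected by luminescence, normalized to 57 uM ketoconazole as full inhibition.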
Sequence of Cytochrome P450 3A4 (Homo sapiens) (P08684 whole entry, looked up): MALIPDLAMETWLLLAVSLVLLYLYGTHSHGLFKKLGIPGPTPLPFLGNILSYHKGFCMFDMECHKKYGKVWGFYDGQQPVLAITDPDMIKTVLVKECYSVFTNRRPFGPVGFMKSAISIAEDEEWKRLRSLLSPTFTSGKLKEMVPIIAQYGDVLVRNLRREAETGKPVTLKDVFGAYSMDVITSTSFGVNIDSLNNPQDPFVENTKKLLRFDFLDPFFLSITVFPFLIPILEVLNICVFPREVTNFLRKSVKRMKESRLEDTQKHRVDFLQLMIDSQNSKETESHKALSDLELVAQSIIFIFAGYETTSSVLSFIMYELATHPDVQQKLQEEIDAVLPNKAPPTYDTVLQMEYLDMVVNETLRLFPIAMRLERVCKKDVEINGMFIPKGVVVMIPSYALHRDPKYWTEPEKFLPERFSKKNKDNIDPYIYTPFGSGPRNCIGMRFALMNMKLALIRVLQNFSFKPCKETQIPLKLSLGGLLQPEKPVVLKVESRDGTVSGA

Assay [7] has the same target. Briefly: qHTS Assay for Activators of Cytochrome P450 3A4 (AID 885). Further: nearly all actives have a fitted effect of over 65% in size. An outline of the steps: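 Human CYP3A4 (20 nM) with Luciferin-PPXE at 25 uM (its KM) in 200 mM KPO4; 10 min compound preincubation, then NADPH regeneration and 60 min reaction at RT. Luciferin read by luminescence; normalized to 57 uM ketoconazole full inhibition.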
Assay [8] has as its target Cytochrome P450 2D6 (Homo sapiens) (UniProt P10635). The assay is described as follows: qHTS Assay for Inhibitors and Substrates of Cytochrome P450 2D6 (AID 891). Further: nearly all actives have a fitted effect of over 60% in size. Further: potency means the concentration at half of the fitted maximal effect. An outline of the steps:
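Human CYP2D6 (5 nM) with 30 uM Luciferin-ME EGE (at Km) in 100 mM KPO4, compound preincubated 10 min, then NADPH regeneration system for 60 min at room temperature. Luciferin read by luminescence; normalized to 1.43 uM quinidine.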

Assay [9] concerns the target DNA dC->dU-editing enzyme APOBEC-3G (Homo sapiens) (UniProt Q9HC16). Briefly: qHTS for inhibitors of Vif-A3G interactions: Validation (AID 588379). The method, boiled down: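 HeLa cells stably expressing Vif and A3G-eYFP, 700 cells/well, incubated overnight at 37 deg C, then exposed to compound overnight at 37 deg C. Inhibition of Vif-mediated degradation read as increased yellow fluorescence (Ex 488/Em 500-530) by laser-scanning cytometry.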

Assay [10] addresses Cytochrome P450 2C19 (Homo sapiens) (UniProt P33261). Briefly: qHTS Assay for Inhibitors and Substrates of Cytochrome P450 2C19 (AID 899). Further: nearly all actives have a fitted effect of over 60% in size. The method, boiled down:
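Luminescent read-out of luciferin formed from Luciferin-H EGE (10uM, equal to KM). Enzyme 5nM in 50mM KPO4; compound added, 10 min at 37C, then NADPH regenerating system for 60 min at 37C. Full inhibition defined by 57uM ketoconazole.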

Sequence of 3',5'-cyclic-AMP phosphodiesterase 4B (Homo sapiens) (Q07343 whole entry, looked up): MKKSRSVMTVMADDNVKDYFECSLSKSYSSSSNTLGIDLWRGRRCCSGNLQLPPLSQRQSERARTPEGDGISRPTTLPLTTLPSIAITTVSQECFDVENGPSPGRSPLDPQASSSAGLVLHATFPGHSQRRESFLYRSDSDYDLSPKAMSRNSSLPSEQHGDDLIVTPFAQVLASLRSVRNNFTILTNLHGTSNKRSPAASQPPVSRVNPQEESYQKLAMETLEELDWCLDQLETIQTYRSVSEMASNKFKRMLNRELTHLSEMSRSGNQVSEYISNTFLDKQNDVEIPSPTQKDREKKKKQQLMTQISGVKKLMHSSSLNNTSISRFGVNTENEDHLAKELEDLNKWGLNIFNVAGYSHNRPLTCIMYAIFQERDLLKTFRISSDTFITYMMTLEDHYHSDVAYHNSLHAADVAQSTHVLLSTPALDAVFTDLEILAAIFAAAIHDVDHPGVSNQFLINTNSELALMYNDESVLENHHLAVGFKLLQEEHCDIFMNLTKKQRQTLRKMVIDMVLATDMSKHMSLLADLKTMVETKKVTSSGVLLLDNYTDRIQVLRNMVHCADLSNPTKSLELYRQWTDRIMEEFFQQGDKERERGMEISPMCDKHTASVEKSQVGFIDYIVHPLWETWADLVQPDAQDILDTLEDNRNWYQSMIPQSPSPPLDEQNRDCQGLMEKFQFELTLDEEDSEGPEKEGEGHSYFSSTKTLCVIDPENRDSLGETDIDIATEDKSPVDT
Sequence of Cytochrome P450 2D6 (Homo sapiens) (P10635 whole entry, looked up): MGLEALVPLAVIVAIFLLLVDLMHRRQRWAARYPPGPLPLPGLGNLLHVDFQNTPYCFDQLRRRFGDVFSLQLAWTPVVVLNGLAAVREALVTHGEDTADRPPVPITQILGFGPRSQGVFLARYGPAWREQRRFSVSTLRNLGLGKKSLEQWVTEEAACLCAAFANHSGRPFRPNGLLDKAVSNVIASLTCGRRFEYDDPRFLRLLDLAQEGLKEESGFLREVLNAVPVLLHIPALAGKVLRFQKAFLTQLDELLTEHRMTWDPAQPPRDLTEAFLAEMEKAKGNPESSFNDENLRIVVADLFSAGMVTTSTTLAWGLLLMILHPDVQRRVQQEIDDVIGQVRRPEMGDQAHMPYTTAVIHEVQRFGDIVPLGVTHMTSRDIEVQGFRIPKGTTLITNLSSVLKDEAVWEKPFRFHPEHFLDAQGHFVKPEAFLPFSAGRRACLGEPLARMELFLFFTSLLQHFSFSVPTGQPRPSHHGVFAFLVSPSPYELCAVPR
Sequence of Cytochrome P450 2C19 (Homo sapiens) (P33261 whole entry, looked up): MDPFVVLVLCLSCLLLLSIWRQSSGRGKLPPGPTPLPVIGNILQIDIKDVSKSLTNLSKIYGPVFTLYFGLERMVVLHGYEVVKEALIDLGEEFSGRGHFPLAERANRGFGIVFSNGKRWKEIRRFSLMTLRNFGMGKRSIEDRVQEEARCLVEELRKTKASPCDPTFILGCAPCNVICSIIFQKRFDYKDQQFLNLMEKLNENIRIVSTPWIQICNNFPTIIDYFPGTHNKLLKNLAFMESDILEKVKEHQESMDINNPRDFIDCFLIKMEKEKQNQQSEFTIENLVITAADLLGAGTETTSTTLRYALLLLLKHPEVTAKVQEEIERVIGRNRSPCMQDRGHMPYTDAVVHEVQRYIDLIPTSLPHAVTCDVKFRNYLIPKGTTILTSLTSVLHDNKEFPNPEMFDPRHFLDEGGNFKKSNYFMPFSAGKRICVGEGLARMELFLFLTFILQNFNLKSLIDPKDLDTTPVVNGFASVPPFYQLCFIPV
Sequence of Cytochrome P450 2C9 (Homo sapiens) (P11712 whole entry, looked up): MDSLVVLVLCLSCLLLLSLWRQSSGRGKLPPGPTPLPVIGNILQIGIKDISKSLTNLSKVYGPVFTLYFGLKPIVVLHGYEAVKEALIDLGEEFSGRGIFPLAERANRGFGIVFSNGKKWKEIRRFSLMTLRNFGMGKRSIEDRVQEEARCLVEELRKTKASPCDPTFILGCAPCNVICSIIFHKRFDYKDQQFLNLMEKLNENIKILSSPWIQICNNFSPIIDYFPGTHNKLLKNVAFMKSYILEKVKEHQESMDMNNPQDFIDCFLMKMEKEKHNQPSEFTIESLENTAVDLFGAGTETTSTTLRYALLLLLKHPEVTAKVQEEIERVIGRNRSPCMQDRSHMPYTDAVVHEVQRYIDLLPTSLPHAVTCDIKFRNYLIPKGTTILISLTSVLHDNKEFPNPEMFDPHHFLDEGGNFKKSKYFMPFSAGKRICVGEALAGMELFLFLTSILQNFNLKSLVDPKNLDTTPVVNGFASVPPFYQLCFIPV
Sequence of DNA dC->dU-editing enzyme APOBEC-3G (Homo sapiens) (Q9HC16 whole entry, looked up): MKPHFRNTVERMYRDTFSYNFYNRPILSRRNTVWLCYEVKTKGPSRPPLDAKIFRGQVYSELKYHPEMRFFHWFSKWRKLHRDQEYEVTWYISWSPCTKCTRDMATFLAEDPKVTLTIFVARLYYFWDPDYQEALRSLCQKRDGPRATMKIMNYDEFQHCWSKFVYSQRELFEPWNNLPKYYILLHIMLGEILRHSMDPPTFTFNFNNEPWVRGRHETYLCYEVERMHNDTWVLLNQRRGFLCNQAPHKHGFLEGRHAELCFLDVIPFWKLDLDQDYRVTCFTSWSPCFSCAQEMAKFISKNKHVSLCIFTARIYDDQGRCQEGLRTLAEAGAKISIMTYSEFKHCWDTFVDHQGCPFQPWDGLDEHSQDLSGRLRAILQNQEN

`O=c1c(O)c(-c2ccccc2)oc2cc(O)cc(O)c12`: the Potency in assay [1] is above 46 µM; in [2], above 46 µM; in assay [5], 3.16 µM (active); in [6], 15.8 µM (active); in [8], 20 µM (active). The Potency result in [3], in [4] and in [7] was “inactive” each time. Further, the result in assay [9] was inactive.

Turning to `C=CCn1c(SCC(=O)c2ccc(NS(=O)(=O)c3ccccc3)cc2)nnc1-c1cccs1`, the Potency in assay [1] is above 20.6 µM.

As for `C/C(=C\CNc1ncnc2c1ncn2[C@@H]1O[C@@H](CO)[C@@H](O)[C@H]1O)CO`, the Potency in assay [1] and in assay [2] was above 46 µM in each case. Further, the Potency entry in [3], in assay [4], in [8] and in assay [10] was “inactive” throughout.

For `COc1ccc(-c2nn(C)c(=O)c3ccccc23)cc1NS(C)(=O)=O`, the Potency in assay [1] is above 20.6 µM.
